Among the test systems are SK-MEL-2 melanoma; EKVX NSCLC; SN12C renal; UO-31 renal; TK-10 renal; ACHN renal; CAKI-1 renal; A498 renal; CCRF-CEM leukemia; MOLT-4 leukemia; OVCAR-8 ovarian; OVCAR-4 ovarian; SK-OV-3 ovarian; IGROV1 ovarian; OVCAR-3 ovarian; NCI/ADR-RES ovarian; HS 578T breast.
What all share (assay): NCI-60 one-dose screen, 48 h (100 = growth as untreated, 0 = no growth, -100 = all killed)
The next assay relates to SR leukemia. The conditions noted are these: 10 µM unless noted.
A further assay deals with OVCAR-5 ovarian. Conditions: 10 µM unless noted.
For a further assay, the system named is RPMI-8226 leukemia. Conditions: 10 µM unless noted.

Where “and” joins values, the source holds several entries; their conditions need not be identical. Equal entries are not always repeated. This is part of a sample that, as a whole, favours compounds with a hit. Of some 83,000 tested, about 20% had one in any assay.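 Activity criterion: percent growth below 10, measured after cells in 96-well plates were exposed to a single compound concentration for 48 hours.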 Calls of active or inactive are those of the source.

Consider `CCOC(=O)c1c(C)[nH]c(CO)c1C`, for which the growth in the assay on SK-MEL-2 melanoma (10 µM unless noted) was 101% (inactive); in the assay on EKVX NSCLC (10 µM unless noted) it was 79.1% (inactive); in the assay on SN12C renal (10 µM unless noted), 95.2% (inactive); with UO-31 renal (10 µM unless noted), 92.5% (inactive); in the assay with TK-10 renal (10 µM unless noted), 106% (inactive); in the assay with ACHN renal (10 µM unless noted), 107% (inactive). In addition, the growth in the assay on CAKI-1 renal (10 µM unless noted) was 101% (inactive); in the assay on A498 renal (10 µM unless noted), 107% (inactive); with CCRF-CEM leukemia (10 µM unless noted), 98.2% (inactive); in the assay with MOLT-4 leukemia (10 µM unless noted), 96.6% (inactive); in the assay on SR leukemia, 101% (inactive); with OVCAR-8 ovarian (10 µM unless noted) it was 101% (inactive). For the same compound, the growth in the assay with OVCAR-5 ovarian was 104% (inactive); in the assay with OVCAR-4 ovarian (10 µM unless noted), 105% (inactive); with SK-OV-3 ovarian (10 µM unless noted) it was 102% (inactive); in the assay on IGROV1 ovarian (10 µM unless noted), 98% (inactive); in the assay with OVCAR-3 ovarian (10 µM unless noted) it was 103% (inactive); with NCI/ADR-RES ovarian (10 µM unless noted), 105% (inactive).
For the compound `CNc1ccc2c(c1)c1ccccc1n2C`, the growth is 103% (inactive) in the assay on SK-MEL-2 melanoma (10 µM unless noted); 106% (inactive) in the assay on EKVX NSCLC (10 µM unless noted); 102% (inactive) in the assay on SN12C renal (10 µM unless noted); 92.4% (inactive) with UO-31 renal (10 µM unless noted); 97.9% (inactive) in the assay with TK-10 renal (10 µM unless noted); 114% (inactive) with ACHN renal (10 µM unless noted). Also, the growth is 98.9% (inactive) with CAKI-1 renal (10 µM unless noted); 88.8% (inactive) in the assay with A498 renal (10 µM unless noted); 109% (inactive) in the assay with CCRF-CEM leukemia (10 µM unless noted); 88.1% (inactive) in the assay with MOLT-4 leukemia (10 µM unless noted); 93.9% (inactive) in the assay on SR leukemia; 110% (inactive) with RPMI-8226 leukemia. For the same compound, the growth is 112% (inactive) in the assay with OVCAR-5 ovarian; 108% (inactive) in the assay with OVCAR-4 ovarian (10 µM unless noted); 106% (inactive) in the assay on SK-OV-3 ovarian (10 µM unless noted); 109% (inactive) with IGROV1 ovarian (10 µM unless noted); 102% (inactive) in the assay on OVCAR-3 ovarian (10 µM unless noted); 118% (inactive) in the assay on HS 578T breast (10 µM unless noted). In addition, in the assay on NCI/ADR-RES ovarian (10 µM unless noted), the growth is 102% (inactive).
Turning to `CCN(CC)CC(C)(C)C(=O)/C=C/c1ccc(Cl)c(Cl)c1`, the growth in the assay on SK-MEL-2 melanoma (10 µM unless noted) was -33.2% (active); in the assay with EKVX NSCLC (10 µM unless noted), 28.2% (inactive); in the assay on SN12C renal (10 µM unless noted) it was -43.8% (active); in the assay on UO-31 renal (10 µM unless noted), -72% (active); in the assay on TK-10 renal (10 µM unless noted), -34.7% (active); in the assay with ACHN renal (10 µM unless noted) it was -42.8% (active). For the same compound, the growth is -32.3% (active) in the assay on CAKI-1 renal (10 µM unless noted); -24.3% (active) with A498 renal (10 µM unless noted); 5.91% (active) in the assay on CCRF-CEM leukemia (10 µM unless noted); 10.3% (inactive) in the assay on SR leukemia; 2.2% (active) with RPMI-8226 leukemia; -21.6% (active) in the assay on OVCAR-8 ovarian (10 µM unless noted). Besides, the growth is -43.1% (active) in the assay with OVCAR-5 ovarian; 30.3% (inactive) with OVCAR-4 ovarian (10 µM unless noted); 42.7% (inactive) in the assay with SK-OV-3 ovarian (10 µM unless noted); -7.68% (active) in the assay with IGROV1 ovarian (10 µM unless noted); -66.3% (active) in the assay with OVCAR-3 ovarian (10 µM unless noted); 10.2% (inactive) in the assay with HS 578T breast (10 µM unless noted). Further, the growth in the assay with NCI/ADR-RES ovarian (10 µM unless noted) was -12.6% (active).
As to `COc1ccc(-c2cscc2N)cc1`, the growth with SK-MEL-2 melanoma (10 µM) was 95.1% (inactive); in the assay on SK-MEL-2 melanoma (100 µM) it was 24.6% (inactive); in the assay on EKVX NSCLC (10 µM unless noted), 51.4% [100 µM] (inactive); with SN12C renal (10 µM), 71.2% (inactive); in the assay on SN12C renal (100 µM), 55.1% (inactive); in the assay on TK-10 renal (10 µM) it was 101% (inactive). Further, the growth in the assay on TK-10 renal (100 µM) is 74.4% (inactive); in the assay with ACHN renal (10 µM), 54.7% (inactive); in the assay with ACHN renal (100 µM), 40.7% (inactive); in the assay with CAKI-1 renal (10 µM), 70.9% (inactive); in the assay on CAKI-1 renal (100 µM) it was 29.2% (inactive); with A498 renal (10 µM), 83.3% (inactive). The growth in the assay with A498 renal (100 µM) is 80.6% (inactive); in the assay on CCRF-CEM leukemia (10 µM unless noted), 31.3% [100 µM] (inactive); in the assay on MOLT-4 leukemia (10 µM), 66.4% (inactive); in the assay on MOLT-4 leukemia (100 µM) it was 38.6% (inactive); in the assay with SR leukemia, 59.1% [100 µM] (inactive); in the assay with OVCAR-4 ovarian (10 µM), 103% (inactive). For the same compound, the growth with OVCAR-4 ovarian (100 µM) was 45.3% (inactive); with SK-OV-3 ovarian (10 µM unless noted), 80.2% [100 µM] (inactive); in the assay with IGROV1 ovarian (10 µM), 91.1% (inactive); in the assay on IGROV1 ovarian (100 µM), 58% (inactive); in the assay on OVCAR-3 ovarian (10 µM), 112% (inactive); with OVCAR-3 ovarian (100 µM), 40.9% (inactive). The growth in the assay on HS 578T breast (10 µM) was 106% (inactive); in the assay on HS 578T breast (100 µM) it was 88.2% (inactive); in the assay on NCI/ADR-RES ovarian (10 µM) it was 77.8% (inactive); in the assay with NCI/ADR-RES ovarian (100 µM) it was 78.1% (inactive).
For the compound `NC1=CC(=O)c2ccccc2C1=O`, the growth in the assay on SK-MEL-2 melanoma (10 µM unless noted) is 88.6% (inactive); in the assay on EKVX NSCLC (10 µM unless noted), 95% (inactive); in the assay with SN12C renal (10 µM unless noted), 85.5% (inactive); in the assay with UO-31 renal (10 µM unless noted), 71.1% (inactive); in the assay with TK-10 renal (10 µM unless noted), 125% (inactive); in the assay with ACHN renal (10 µM unless noted) it was 79.9% (inactive). Moreover, the growth in the assay on CAKI-1 renal (10 µM unless noted) is 91.9% (inactive); with A498 renal (10 µM unless noted) it was 90% (inactive); in the assay with CCRF-CEM leukemia (10 µM unless noted), 85.4% (inactive); with MOLT-4 leukemia (10 µM unless noted), 94.3% (inactive); in the assay on SR leukemia, 81.3% (inactive); with RPMI-8226 leukemia, 81.7% (inactive). Further, the growth in the assay on OVCAR-8 ovarian (10 µM unless noted) was 85.3% (inactive); in the assay on OVCAR-5 ovarian it was 110% (inactive); in the assay on OVCAR-4 ovarian (10 µM unless noted) it was 87.7% (inactive); in the assay on SK-OV-3 ovarian (10 µM unless noted), 92.3% (inactive); with IGROV1 ovarian (10 µM unless noted), 90.8% (inactive); in the assay on OVCAR-3 ovarian (10 µM unless noted) it was 82.6% (inactive). The growth in the assay with HS 578T breast (10 µM unless noted) was 71.6% (inactive); in the assay on NCI/ADR-RES ovarian (10 µM unless noted) it was 88.6% (inactive).
As to `NC(N)=N/N=C/c1ccc([N+](=O)[O-])o1`, the growth is 83.4% (inactive) with SK-MEL-2 melanoma (10 µM unless noted); 122% (inactive) in the assay on EKVX NSCLC (10 µM unless noted); 86.6% (inactive) with SN12C renal (10 µM unless noted); 88.8% (inactive) in the assay with UO-31 renal (10 µM unless noted); 115% (inactive) in the assay on TK-10 renal (10 µM unless noted); 92.8% (inactive) in the assay with ACHN renal (10 µM unless noted). For the same compound, the growth is 106% (inactive) in the assay with CAKI-1 renal (10 µM unless noted); 105% (inactive) in the assay with A498 renal (10 µM unless noted); 87.9% (inactive) with CCRF-CEM leukemia (10 µM unless noted); 103% (inactive) in the assay on MOLT-4 leukemia (10 µM unless noted); 98.3% (inactive) in the assay with SR leukemia; 79.7% (inactive) with OVCAR-8 ovarian (10 µM unless noted). Besides, the growth in the assay with OVCAR-4 ovarian (10 µM unless noted) was 82.8% (inactive); in the assay with SK-OV-3 ovarian (10 µM unless noted), 116% (inactive); in the assay on IGROV1 ovarian (10 µM unless noted), 98% (inactive); in the assay on OVCAR-3 ovarian (10 µM unless noted), 83.1% (inactive); with HS 578T breast (10 µM unless noted), 105% (inactive); in the assay with NCI/ADR-RES ovarian (10 µM unless noted), 99.5% (inactive).
Turning to `O=C(O)c1c(Cl)c(Cl)c(Cl)c(Cl)c1-c1c2cc(I)c(=O)c(I)c-2oc2c(I)c(O)c(I)cc12`, the growth in the assay on SK-MEL-2 melanoma (10 µM) was 110% (inactive) and 108% (inactive) and 73.8% (inactive); with SK-MEL-2 melanoma (100 µM), -40.2% (active); in the assay with EKVX NSCLC (10 µM) it was 98.6% (inactive) and 98.8% (inactive) and 91.3% (inactive); with EKVX NSCLC (100 µM) it was -19.9% (active); with SN12C renal (10 µM), 99.1% (inactive) and 95.2% (inactive) and 98.3% (inactive); in the assay with SN12C renal (100 µM) it was 2.38% (active). In addition, the growth was 102% (inactive) and 72.9% (inactive) and 84% (inactive) in the assay with UO-31 renal (10 µM); 49.8% (inactive) in the assay with UO-31 renal (100 µM); 108% (inactive) and 116% (inactive) and 84.5% (inactive) with TK-10 renal (10 µM); 36.6% (inactive) with TK-10 renal (100 µM); 100% (inactive) and 98.7% (inactive) and 89.6% (inactive) in the assay on ACHN renal (10 µM); -80.7% (active) with ACHN renal (100 µM). Also, the growth in the assay with CAKI-1 renal (10 µM) was 107% (inactive) and 102% (inactive) and 90% (inactive); with CAKI-1 renal (100 µM), 42.9% (inactive); in the assay on A498 renal (10 µM), 300% (inactive) and 106% (inactive); in the assay on A498 renal (100 µM) it was 37.1% (inactive); in the assay with CCRF-CEM leukemia (10 µM), 104% (inactive) and 101% (inactive) and 51.4% (inactive); in the assay with CCRF-CEM leukemia (100 µM), -30.2% (active). For the same compound, the growth with MOLT-4 leukemia (10 µM) is 110% (inactive) and 106% (inactive) and 91.4% (inactive); in the assay with MOLT-4 leukemia (100 µM), -50.2% (active); in the assay on SR leukemia it was 97.9% (inactive); in the assay with OVCAR-8 ovarian (10 µM), 107% (inactive) and 105% (inactive) and 91.4% (inactive); in the assay with OVCAR-8 ovarian (100 µM), -13.2% (active); in the assay with OVCAR-4 ovarian (10 µM), 104% (inactive) and 110% (inactive) and 72.9% (inactive). For the same compound, the growth in the assay on OVCAR-4 ovarian (100 µM) is 53.2% (inactive); in the assay with SK-OV-3 ovarian (10 µM) it was 101% (inactive) and 92.4% (inactive) and 93.1% (inactive); with SK-OV-3 ovarian (100 µM) it was -73.9% (active); with IGROV1 ovarian (10 µM), 105% (inactive) and 80.5% (inactive) and -7.13% (active); in the assay on IGROV1 ovarian (100 µM), 5.19% (active); with OVCAR-3 ovarian (10 µM), 97.1% (inactive) and 72% (inactive) and 111% (inactive).

Values taken from PubChem BioAssay (NCI).
